Source: PubChem BioAssay
An excerpt weighted towards active compounds, which were near 1.8% of everything screened.
PfHsp40 yeast – rescue of PfHsp40-mediated yeast toxicity. S. cerevisiae expressing PfHsp40, growth rescue, ATP luminescence. growth rescue, % at 12.5 µM. 340,000 compounds, 0.68% hits. AID 504582; in the data active = growth rescue above about 28%, passing the limit was not always enough; inconclusive = no clear call, values can overlap the other calls;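 note: yeast W303a lacking pdr1 and pdr3 grown in galactose medium; growth measured after three days at 30 °C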
MazF activator – increases E. coli MazEF RNase cleavage of RNA. P0AE70. FAM/BHQ RNA-DNA oligo cleavage fluorescence, 5 h. activation, % at 20 µM. 350,000 compounds, 0.32% hits; in the data active = activation above about 50%
Target sequence (P0AE70 whole entry, looked up): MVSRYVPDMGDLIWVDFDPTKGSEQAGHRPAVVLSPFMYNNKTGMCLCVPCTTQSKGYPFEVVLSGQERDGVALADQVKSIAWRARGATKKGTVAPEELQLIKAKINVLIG
PrPC surface inh – cell surface PrPC inhibition, primary TR-FRET screen. inhibition, % at 13.8 µM. TR-FRET read-out. 370,000 compounds, 0.43% hits. AID 720596. P04156; in the data active = inhibition above about 24%; note: 0% = median of the test wells and 100% = reference compound wells
PrP 5UTR inh – inhibition of PrP 5' UTR reporter expression; 340,000 compounds, 0.35% hits; AID 488862; inhibition, % (test concentration not listed); cell-based PrP 5' UTR mRNA reporter, plate reader; in the data active = inhibition above about 52%; note: 0 = median of the neutral control wells
PriA SSB inh – blocks PriA binding to SSB C-terminal tail; 430,000 compounds, 0.6% hits; AlphaScreen SSBct-PriA binding, biotinylated peptide; inhibition, % at 33 µM; AID 1272365; in the data active = inhibition mostly above about 37%, no sharp cut-off; inactive = mostly below about 20%;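 note: plate controls were negative control peptide for no effect and reference peptide for full effect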
* marks the source's active call; other numbers are inactive results; u = inconclusive; x = no result given; + = active, no number; ! = not confirmed by another sample.

SMILES	PfHsp40 yeast	MazF activator	PrPC surface inh	PrP 5UTR inh	PriA SSB inh
CCCCn1c(O)c(N=Nc2ccccc2O)c2ccccc21	-1	101*	-2	-4	13
O=C(Nc1ccccc1F)c1cc(C2CCN(C(=O)Cc3c[nH]c4ccccc34)CC2)[nH]n1	x	x	x	x	10
O=C(N/N=C/c1sc(N2CCOCC2)nc1-c1ccccc1)c1ccccc1O	238*	-5	-7	-9	x
COc1ccc(CCNc2nc(-c3ccncc3)cs2)cc1OC	2	-2	-3	-33	1
CC(=O)N1CCc2c(sc(NC(=O)Cc3ccccc3)c2C(N)=O)C1	-1	-35	4	-11	115*
CCOc1ccccc1CNCCO	0	-3	7	-8	-9
CCCCCc1cc(=O)oc2c(C(CCN3CCCC(C)C3)c3cc(OC)c(OC)c(OC)c3)c(OC)cc(OC)c12 (stereo not given)	-2	2	x	-28	13
COc1cc(OC)c(OC)cc1CNc1cc(C)ccc1OC	0	5	6	-1	16
O=[N+]([O-])c1ccc(F)c2ncccc12	x	x	x	x	27
O=C(CCc1ccccc1Br)NCC1(c2ccccc2)CCOCC1	x	x	x	x	-4
O=C(Nc1nnc(-c2cccs2)o1)C1CC(=O)N(c2ccc(F)cc2)C1 (stereo not given)	x	x	x	x	27*!
CN(C)CCOC(=O)CC12CC3CC(C1)CC(CC(=O)OCCN(C)C)(C3)C2	1	9	0	3	3
C#CCOCCOCCOCCNc1nc(N2CCN(C(=O)[C@H]([C@@H](C)CC)n3cc([C@@H](N)CO)nn3)CC2)nc(N2CCN(C(=O)[C@H]([C@@H](C)CC)n3cc([C@@H](N)Cc4ccc(O)cc4)nn3)CC2)n1	-1	9	x	-11	2
Cc1cc2oc(C(=O)N(Cc3ccc(N(C)C)cc3)CC3CCCO3)c(C)c2cc1C (stereo not given)	5	5	-5	-13	50*
O=C(OCCN1CCCCC1)C1(c2ccccc2)CCCC1	-1	-3	-4	-16	-7
Cc1ccc(-n2ncc3c(=O)[nH]c(SCC(=O)N4CCC(C)CC4)nc32)cc1C	2	12	2	-12	86*
O=C(CSC1=NNC(c2ccccn2)S1)Nc1ccccc1 (stereo not given)	u	7	3	-18	87*
Cc1ccc(OCC(=O)Nc2cccc3ccccc23)c([N+](=O)[O-])n1	0	-6	1	-1	4
Cc1cc(C(=O)COC(=O)CC2Sc3ccccc3NC2=O)c(C)n1-c1cccc(C(F)(F)F)c1 (stereo not given)	8	-1	-6	-32	1
Cc1ccccc1/C=C1\SC(=S)N(/N=C/c2cc([N+](=O)[O-])ccc2O)C1=O	229*	-4	-7	-19	x
Cc1noc(C)c1CSc1nc2ccccc2nc1NS(=O)(=O)c1ccc(Cl)cc1	-1	10	x	-9	-6
CO[C@@H](CNS(=O)(=O)Cc1cccc(C)c1)c1ccc(C)s1	x	x	x	x	-15
O=C(CSc1nccn1-c1ccc(Cl)cc1)N1CCCc2ccccc21	7	3	10	-14	56*
Cc1ccc(Cl)cc1NC(=O)CSc1sc2c(O)cc(=O)[nH]c2c1C#N	47*	8	10	-17	-15
CCOc1ccc(-c2noc(C3CCCN(S(=O)(=O)c4cccs4)C3)n2)cc1 (stereo not given)	x	x	x	x	2
SMILES	PfHsp40 yeast	MazF activator	PrPC surface inh	PrP 5UTR inh	PriA SSB inh
O=C(Oc1c(CN2CCOCC2)cc(Cl)c2cccnc12)c1cccs1	0	1	3	14	91*!
CC(C)(c1cc(Br)c(O)c(Br)c1)c1cc(Br)c(O)c(Br)c1	331*	-2	-3	0	-7
Cc1ccc2nc(NCCc3ccc(Cl)cc3)c3nncn3c2c1	1	80*	4	-6	7
CC(C)(C)n1nnnc1C(c1cccs1)N1CCCC2(CCCCC2)C1 (stereo not given)	1	-1	2	-18	5
Cc1ccc(S(=O)(=O)NCC(=O)OCc2cc(=O)oc3c(C)c(C)ccc23)cc1C	1	4	3	-8	2
CCN1/C(=C/c2ccc3cc(C)ccc3[n+]2CC)Sc2cc(C)c(C)cc21	11	71*	1	6	40
Cn1ncc2c(O/N=C(\N)c3ccc(C(C)(C)C)cc3)ncnc21	73*	1	x	-2	x
CCOC(=O)c1c(NC(=S)Nc2ccccc2)sc2c1CCN(CC)C2	3	51*	-32	-21	-8
NC(=O)c1c(NC(=O)C2COc3ccccc3O2)sc2c1CCN(Cc1ccccc1)C2 (stereo not given)	1	258*	-9	-33	-2
Cc1ccccc1-n1c(SCC(=O)N/N=C/c2sccc2C)nc2ccccc2c1=O	0	-11	0	-4	x
Oc1c(C(Nc2nccs2)c2ccc(C(F)(F)F)cc2)ccc2cccnc12 (stereo not given)	84*	-6	17	25	9
Nn1c(SC/C=C/c2ccccc2)nnc1-c1ccccn1	0	2	2	-33	90*
O=C(CSc1ncc(-c2ccccc2)[nH]1)N1CCCc2ccccc21	x	x	x	x	39*
O=C(OCC(=O)C12CC3CC(CC(C3)C1)C2)c1ccc(O)cc1	425*	-11	-5	-40	-2
C[C@@H]1C(c2ccccc2)CC(=O)C(=O)C[C@@H]1C(=O)N1CCCC1 (stereo not given in full)	x	x	-1	x	x
O=C(Nc1nc(-c2ccccn2)cs1)C1CCCC1	3	4	-4	-31	14
O=C1/C(=C/c2ccncc2)Oc2c1ccc1c2CN(Cc2c(F)cccc2Cl)CO1	x	x	x	x	-10
Cc1cc(C)nc(SCc2cc(=O)c(OC(=O)c3ccco3)co2)n1	0	3	-2	-14	-8
Oc1ccc(COc2cccc3cccnc23)c2cccnc12	x	x	x	x	32
CCCCC(=O)NC(c1ccc(N(CC)CC)cc1)c1ccc2cccnc2c1O (stereo not given)	129*	-4	6	37	-3
O=C(Nc1ncccn1)c1ccc([N+](=O)[O-])o1	0	91*	2	-12	-1
Oc1c(C(Nc2cccc(C(F)(F)F)c2)c2ccncc2)ccc2cccnc12 (stereo not given)	381*	-15	10	-9	87
COc1ccc(C(=O)C=C(C)Nc2ccc3c(c2)OCO3)cc1	x	x	x	x	8
Cc1cc(NC(=O)[C@H](C)Oc2ccccc2)n(-c2nc3c(cnn3-c3ccc(Cl)cc3)c(=O)[nH]2)n1	x	x	x	x	-9
O=C(Nc1ccccc1C(=O)NC1CC1)c1ccccc1	-2	-1	7	2	4
SMILES	PfHsp40 yeast	MazF activator	PrPC surface inh	PrP 5UTR inh	PriA SSB inh
Cc1c(Cl)cccc1NC(=S)N1CCN(C(=O)c2ccco2)CC1	-1	-7	2	-42	-2
O=C(Nc1cccc(Cl)c1)c1ccc2c(c1)OCCO2	81*	16	5	-86	-10
CCCCc1ccc(C(=O)O)nc1	-1	-3	7	-45	87*
O=C(Nc1ccc(S(=O)(=O)C(F)F)cc1)c1cccc(S(=O)(=O)N2CCCCCC2)c1	x	x	x	x	-1
Cc1cc(=O)oc2cc(NC(=O)Cc3ccccc3[N+](=O)[O-])ccc12	1	16	7	-36	-11
Cc1ccccc1C(=O)O/N=C(\N)c1cccc([N+](=O)[O-])c1	1	-9	-2	-67	x
